Experimental data from the antibiotic and cytotoxicity screens of Wong et al. (2023).
Out of some 39,000 compounds screened, about 3,300 (8.5%) were called active. Only a selection was taken, and actives are over-represented in it overall.

These molecules were tested on HepG2 (assay: cytotoxicity call (relative viability < 0.9)). Settings: 10 µM.
In the case of C[C@@H]1CN([C@H](C)CO)C(=O)c2cc(NC(=O)Nc3ccc(C(F)(F)F)cc3)ccc2O[C@@H](C)CCCCO[C@@H]1CN(C)Cc1ccc(Cl)c(Cl)c1, the cytotoxicity call is reported as “inactive”.
With NC(=O)c1ccc2nc(-c3ccc(C4(N)CCC4)cc3)c(-c3ccccc3)n2n1 the cytotoxicity call was “inactive”.
C[C@@H]1CN([C@@H](C)CO)C(=O)c2cccc(NC(=O)Nc3ccc(C(F)(F)F)cc3)c2O[C@@H]1CN(C)Cc1ccc(Oc2ccccc2)cc1 was tested, and the cytotoxicity call was “active”.
In the case of COc1cccc(NC(=O)N(C)C[C@@H]2Oc3cc(C#CC4(O)CCCC4)ccc3S(=O)(=O)N([C@@H](C)CO)C[C@H]2C)c1, the cytotoxicity call is reported as “inactive”.
With C[C@H]1CN([C@@H](C)CO)C(=O)Cc2cc(NC(=O)Nc3ccc(F)cc3)ccc2O[C@H]1CN(C)Cc1ccc(Oc2ccccc2)cc1 the cytotoxicity call was “active”.
In the case of COc1ccc(CN(C)C[C@H]2OCCCC[C@H](C)Oc3ccc(NC(=O)Nc4ccc(OC)cc4)cc3C(=O)N([C@H](C)CO)C[C@H]2C)cc1, the cytotoxicity call is reported as “active”.
COc1ccc(-c2cc(=O)c3c(O)c(OC)c(OC)c(OC)c3o2)cc1OC was tested, and the cytotoxicity call was “active”.
With C[C@@H]1CN([C@@H](C)CO)C(=O)c2cccc(NC(=O)CCCCCC(=O)Nc3ccccc3N)c2O[C@H]1CN(C)Cc1ccc(C(F)(F)F)cc1 the cytotoxicity call was “inactive”.
In the case of C[C@H](CO)N1C[C@H](C)[C@H](CN(C)Cc2ccc(-c3ccccc3)cc2)Oc2ccc(NC(=O)Nc3ccc(C(F)(F)F)cc3)cc2C1=O, the cytotoxicity call is reported as “active”.
In the case of C[C@H](CO)N1C[C@H](C)[C@H](CN(C)Cc2ccc(Cl)c(Cl)c2)Oc2ccc(NC(=O)NC3CCCCC3)cc2CC1=O, the cytotoxicity call is reported as “inactive”.
CC(C)NC(=O)N(C)C[C@@H]1Oc2ccc(NC(=O)Nc3ccc4c(c3)OCO4)cc2C(=O)N([C@H](C)CO)C[C@@H]1C was tested, and the cytotoxicity call was “inactive”.
Cc1ccc(S(=O)(=O)Nc2ccc3c(c2)CC(=O)N([C@H](C)CO)C[C@H](C)[C@@H](CN(C)Cc2ccc(Oc4ccccc4)cc2)O3)cc1 was tested, and the cytotoxicity call was “inactive”.
In the case of C[C@H](CO)N1C[C@H](C)[C@H](CN(C)Cc2ccc(Oc3ccccc3)cc2)Oc2c(NS(=O)(=O)c3ccc(F)cc3)cccc2C1=O, the cytotoxicity call is reported as “inactive”.
With C[C@@H]1CCCCO[C@@H](CN(C)Cc2ccc(C(F)(F)F)cc2)[C@@H](C)CN([C@H](C)CO)C(=O)c2cc(NC(=O)Nc3ccccc3)ccc2O1 the cytotoxicity call was “inactive”.
For C[C@H](CO)N1C[C@H](C)[C@H](CN(C)C(=O)Nc2ccccc2)OCCCC[C@H](C)Oc2ccc(NC(=O)Nc3ccc(C(F)(F)F)cc3)cc2C1=O, the cytotoxicity call was “inactive”.
In the case of C[C@@H]1CN([C@H](C)CO)C(=O)c2cc(NC(=O)CCCN(C)C)ccc2O[C@@H](C)CCCCO[C@@H]1CN(C)S(C)(=O)=O, the cytotoxicity call is reported as “inactive”.
In the case of O=C(O)c1ccc2[nH]cnc2n1, the cytotoxicity call is reported as “inactive”.
With COc1ccc(NC(=O)Nc2ccc3c(c2)C(=O)N([C@H](C)CO)C[C@@H](C)[C@H](CN(C)CC2CCCCC2)O3)cc1 the cytotoxicity call was “inactive”.
With O=C(Cc1ccncc1)NCC[C@@H]1CC[C@@H](NC(=O)C2CCOCC2)[C@H](CO)O1 the cytotoxicity call was “inactive”.
With CCCNC(=O)Nc1ccc2c(c1)OC[C@H](C)N(C(=O)C1CCOCC1)C[C@H](C)[C@@H](OC)CN(C)C2=O the cytotoxicity call was “inactive”.
In the case of O=C(CCCCCNC(=O)OCc1ccc(CO[C@H]2C[C@@H](c3ccc(C(F)(F)F)cc3)C=C(C(=O)N3CCN(Cc4ccccc4)CC3)O2)cc1)NO, the cytotoxicity call is reported as “inactive”.
With CSCC[C@H](NC(=O)[C@H](Cc1ccc(OS(=O)(=O)O)cc1)NC(=O)[C@@H](N)CC(=O)O)C(=O)NCC(=O)N[C@@H](Cc1c[nH]c2ccccc12)C(=O)N[C@@H](CCSC)C(=O)N[C@@H](CC(=O)O)C(=O)N[C@@H](Cc1ccccc1)C(N)=O the cytotoxicity call was “active”.
With COc1ccc(CN(C)C[C@H]2OCCCC[C@H](C)Oc3ccc(NS(=O)(=O)c4ccc(C)cc4)cc3C(=O)N([C@@H](C)CO)C[C@H]2C)cc1 the cytotoxicity call was “inactive”.
With C[C@@H]1CCCCO[C@@H](CN(C)Cc2ccncc2)[C@H](C)CN([C@H](C)CO)C(=O)c2cc(NS(=O)(=O)c3ccc(Cl)cc3)ccc2O1 the cytotoxicity call was “inactive”.
For Cc1ncc(CO)c(CO)c1O, the cytotoxicity call was “inactive”.
With C[C@@H]1CN([C@@H](C)CO)C(=O)c2cc(NS(=O)(=O)c3ccc(Cl)cc3)ccc2O[C@H]1CN(C)Cc1ccc(C(F)(F)F)cc1 the cytotoxicity call was “inactive”.
In the case of C[C@@H]1CN([C@@H](C)CO)C(=O)Cc2cc(NC(=O)Nc3ccc(C(F)(F)F)cc3)ccc2O[C@H]1CN(C)Cc1ccccc1, the cytotoxicity call is reported as “inactive”.
In the case of Cc1ccc(S(=O)(=O)N[C@H]2CC[C@H](CC(=O)N3CCC(Cc4ccccc4)CC3)O[C@@H]2CO)cc1, the cytotoxicity call is reported as “inactive”.
For CO[C@H](C(=O)N(C)C[C@@H]1OCc2ccccc2-c2c(n(C)c3ccccc23)C(=O)N([C@H](C)CO)C[C@H]1C)c1ccccc1, the cytotoxicity call was “inactive”.
In the case of CN(C)CCCNC(=O)C[C@@H]1CC[C@H]2[C@@H](COc3ccc(NC(=O)c4ccc5c(c4)OCO5)cc3C(=O)N2C)O1, the cytotoxicity call is reported as “inactive”.
In the case of C[C@@H]1CN([C@H](C)CO)C(=O)Cc2cc(NC(=O)Nc3cccc4ccccc34)ccc2O[C@H]1CN(C)Cc1ccc(Cl)c(Cl)c1, the cytotoxicity call is reported as “inactive”.
In the case of COc1ccc([C@@H](O)[C@@H](CCO)OC)cc1O, the cytotoxicity call is reported as “inactive”.
For C[C@H](CO)N1C[C@H](C)[C@H](CN(C)C(=O)Nc2ccc(C(F)(F)F)cc2)Oc2c(NC(=O)Nc3ccc(C(F)(F)F)cc3)cccc2C1=O, the cytotoxicity call was “active”.
With COc1ccccc1CNS(C)(=O)=O the cytotoxicity call was “inactive”.
With CN1N=C2CCN(C(=O)[C@@H](COCc3ccccc3)NC(=O)C(C)(C)N)C[C@@]2(Cc2ccccc2)C1=O the cytotoxicity call was “inactive”.
In the case of Nc1cccc(OCc2ccccc2)c1, the cytotoxicity call is reported as “inactive”.
With CC(C)NC(=O)Nc1ccc2c(c1)CC(=O)N([C@@H](C)CO)C[C@@H](C)[C@H](CN(C)S(=O)(=O)c1ccc(F)cc1)O2 the cytotoxicity call was “inactive”.
In the case of C[C@H](CO)N1C[C@H](C)[C@H](CN(C)Cc2ccc(Oc3ccccc3)cc2)Oc2cc(Br)ccc2S1(=O)=O, the cytotoxicity call is reported as “inactive”.
COc1ccc(S(=O)(=O)Nc2ccc3c(c2)C(=O)N([C@H](C)CO)C[C@H](C)[C@H](CN(C)Cc2ccccc2)OCCCC[C@@H](C)O3)cc1 was tested, and the cytotoxicity call was “inactive”.
In the case of C[C@@H]1CCCCO[C@H](CN(C)C)[C@@H](C)CN([C@H](C)CO)C(=O)c2cc(NC(=O)Nc3cccc4ccccc34)ccc2O1, the cytotoxicity call is reported as “inactive”.
In the case of CC(C)(C)OC(=O)NCCOCCOCCOc1ccc(N(C(=O)CCl)[C@@H](C(=O)NCCc2ccccc2)c2cccs2)cc1Cl, the cytotoxicity call is reported as “active”.
With CC(=O)C1CCC2C3CC=C4CC(O)CCC4(C)C3CCC12C (configuration not stated) the cytotoxicity call was “inactive”.
In the case of Cc1noc(C)c1S(=O)(=O)Nc1ccc2c(c1)C(=O)N([C@H](C)CO)C[C@@H](C)[C@H](CN(C)Cc1ccc(C(F)(F)F)cc1)OCCCC[C@@H](C)O2, the cytotoxicity call is reported as “inactive”.
For C[C@H]1CN([C@@H](C)CO)C(=O)Cc2cc(NS(=O)(=O)c3cccs3)ccc2O[C@H]1CN(C)Cc1ccc(-c2ccccc2)cc1, the cytotoxicity call was “inactive”.
With C[C@@H]1CN([C@H](C)CO)C(=O)c2cc(NS(=O)(=O)c3ccc(F)cc3)ccc2O[C@@H]1CN(C)S(=O)(=O)c1ccc(F)cc1 the cytotoxicity call was “inactive”.
In the case of COc1ccc(NC(=O)N(C)C[C@@H]2Oc3ccc(NS(=O)(=O)c4c(C)noc4C)cc3C(=O)N([C@H](C)CO)C[C@@H]2C)cc1, the cytotoxicity call is reported as “inactive”.
In the case of C[C@H]1CN([C@@H](C)CO)C(=O)c2cc(C#CCc3ccccc3)cnc2O[C@H]1CN(C)C(=O)C1CCOCC1, the cytotoxicity call is reported as “inactive”.
For COc1ccc(NC(=O)Nc2ccc3c(c2)C(=O)N([C@H](C)CO)C[C@H](C)[C@@H](CN(C)Cc2ccc4c(c2)OCO4)OCCCC[C@H](C)O3)cc1, the cytotoxicity call was “inactive”.
COc1c(N2CCNC(C)C2)c(F)cc2c(=O)c(C(=O)O)cn(C3CC3)c12 (configuration not stated) was tested, and the cytotoxicity call was “active”.
For CC(C)NC(=O)N(C)C[C@H]1Oc2ccc(NC(=O)CCN3CCOCC3)cc2C(=O)N([C@H](C)CO)C[C@@H]1C, the cytotoxicity call was “inactive”.
CC1(C)S[C@H]2[C@@H](NC(=O)[C@@H](N)c3ccccc3)C(=O)N2[C@@H]1C(=O)O was tested, and the cytotoxicity call was “active”.
Cn1cnc(CCNC(=O)C[C@H]2CC[C@@H]3[C@H](COC[C@@H](O)CN3C(=O)Nc3ccc(Cl)cc3)O2)c1 was tested, and the cytotoxicity call was “inactive”.
In the case of O=C(Cc1ccncc1)NCC[C@@H]1CC[C@H](NC(=O)C2CCOCC2)[C@H](CO)O1, the cytotoxicity call is reported as “inactive”.
For c1ccc(CNc2nn[nH]n2)cc1, the cytotoxicity call was “inactive”.
In the case of CN1N=C(C(N)=O)CCC1=O, the cytotoxicity call is reported as “inactive”.
For C[C@@H]1CN([C@@H](C)CO)C(=O)c2cccc(NC(=O)c3ccncc3)c2O[C@@H]1CN(C)Cc1ccc(-c2ccccc2)cc1, the cytotoxicity call was “inactive”.
For C[C@H]1CN([C@@H](C)CO)C(=O)Cc2cc(NC(=O)Nc3ccc4c(c3)OCO4)ccc2O[C@@H]1CN(C)Cc1ccc(Cl)c(Cl)c1, the cytotoxicity call was “inactive”.
For O=c1/c(=C\c2ccc(F)cc2)sc2n1CCN=2, the cytotoxicity call was “inactive”.
For Cn1sc(=O)n(Cc2ccccc2)c1=O, the cytotoxicity call was “inactive”.
COc1ccccc1C(=O)Nc1ccc2c(c1)C(=O)N(C)[C@@H]1CC[C@H](CC(=O)NCc3ccc(Cl)c(Cl)c3)O[C@@H]1CO2 was tested, and the cytotoxicity call was “inactive”.
With CN1CCN(Cc2ccc(NC(=O)Nc3ccc(Oc4cc(NC(=O)C5CC5)ncn4)cc3)cc2C(F)(F)F)CC1 the cytotoxicity call was “active”.
For COC(=O)C(CC#Cc1ccc2c(c1)[C@]1(C(=O)N2)[C@H](c2ccccc2OCCO)N2[C@H](c3ccccc3)[C@H](c3ccccc3)OC(=O)[C@H]2[C@@H]1C(=O)N1CCc2cc(OC)c(OC)cc2C1)C(=O)OC, the cytotoxicity call was “inactive”.
With COCC(=O)N1CC[C@]2(CC1)CN([C@H](CO)c1c2c2ccc(cc2n1C)OC)C(=O)Cc1ccccc1 the cytotoxicity call was “active”.
In the case of C[C@H](CO)N1C[C@H](C)[C@@H](CN(C)Cc2ccc(Cl)c(Cl)c2)OCCCC[C@H](C)Oc2ccc(NC(=O)NC3CCCCC3)cc2C1=O, the cytotoxicity call is reported as “active”.
For C[C@H]1CN([C@@H](C)CO)C(=O)Cc2cc(NC(=O)C3CCCCC3)ccc2O[C@@H]1CN(C)C(=O)Nc1cccc2ccccc12, the cytotoxicity call was “inactive”.
For O=c1ccn(C2OC(CO)C(O)C2O)c(=O)[nH]1 (configuration not stated), the cytotoxicity call was “inactive”.
For COC(=O)c1cc(-c2ccccc2)c(=O)n2c1N(C)[C@@]1(COCc3ccc(OC)cc3)Oc3ccccc3[C@@H]2[C@H]1CO[Si](C)(C)C(C)(C)C, the cytotoxicity call was “inactive”.
